About 79,000 compounds went through this panel and 15% of them were active in at least one assay; those are over-represented in the sample as a whole. Unmarked numbers belong to inactive results. Calls of active or inactive are those of the source. No stated cut-off is given here; in the data, active means growth inhibition above about 70%; inactive means the rest.
Tests used:
[1] = NCI Yeast Anticancer Drug Screen. Data for the rad50 strain (AID 155);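 further: 0% = growth of vehicle-only cultures of the same strain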; conditions: S. cerevisiae rad50 strain growth inhibition, active compounds read high
In short: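 Relative growth inhibition (compound vs vehicle) was measured in yeast with a defined repair-gene alteration.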

[2] = NCI Yeast Anticancer Drug Screen. Data for the mec2-1 strain (AID 157); conditions: S. cerevisiae mec2-1 strain, active compounds read high
In short: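 Yeast mec2-1 mutant treated with compound. Readout: growth inhibition vs vehicle controls.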

[3] = NCI Yeast Anticancer Drug Screen. Data for the sgs1 mgt1 strain (AID 161);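 further: 0% = growth of cultures given vehicle only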; conditions: S. cerevisiae sgs1 mgt1 strain, active compounds read high
In short: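 Mutant yeast exposed to compound; growth scored against vehicle-only wells.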

[4] = NCI Yeast Anticancer Drug Screen. Data for the cln2 rad14 strain (AID 165);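 further: 0% = growth equal to vehicle treated cultures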; conditions: S. cerevisiae cln2 rad14 strain, active compounds read high
In short: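 cln2 rad14 yeast strain; compound exposure; growth inhibition read vs vehicle controls.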

[5] = NCI Yeast Anticancer Drug Screen. Data for the bub3 strain (AID 167); conditions: S. cerevisiae bub3 mutant strain, active compounds read high
In short: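 Screening used yeast with an engineered genetic alteration affecting cell cycle control. Compound-exposed cultures were compared with vehicle cultures, and reduced growth was taken as inhibition.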

[6] = NCI Yeast Anticancer Drug Screen. Data for the mlh1 rad18 strain (AID 175); conditions: S. cerevisiae mlh1 rad18 strain growth inhibition, active compounds read high
In short: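 Yeast w/ defined DNA-repair lesions; compound exposure; growth vs vehicle controls → % inhibition.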

[7] = at 5.0 µM (retest, dose inferred, filed as 0.5)
[8] = at 50.0 µM (retest, dose inferred, filed as 5.0)

Structure (SMILES)	growth inhibition [1, 7]	growth inhibition [1, 8]	growth inhibition ([1]; at 50.0 µM)	growth inhibition [2, 7]	growth inhibition [2, 8]	growth inhibition ([2]; at 50.0 µM)	growth inhibition [3, 7]	growth inhibition [3, 8]	growth inhibition ([3]; at 50.0 µM)	growth inhibition [4, 7]	growth inhibition [4, 8]	growth inhibition ([4]; at 50.0 µM)	growth inhibition [5, 7]	growth inhibition [5, 8]	growth inhibition ([5]; at 50.0 µM)	growth inhibition [6, 7]	growth inhibition [6, 8]	growth inhibition ([6]; at 50.0 µM)
CN(C)/N=C1\CC(c2ccccc2)C(C#N)(C#N)C1(C#N)C#N (configuration not stated)	41%	99% (active)	89.3% (active)	51%	100% (active)	89% (active)	42%	100% (active)	88.5% (active)	39%	99% (active)	88.5% (active)	56%	100% (active)	89.6% (active)	51%	99% (active)	91.5% (active)
N#CC(Nc1cccc(C(F)(F)F)c1)c1ccccc1C(F)(F)F (configuration not stated)	-4%	97% (active)	86% (active)	3%	97% (active)	92% (active)	-11%	97% (active)	90.1% (active)	25%	46%	89% (active)	10%	97% (active)	90.5% (active)	-12%	98% (active)	84.8% (active)
O=C(O)c1cc2c3ccccc3sc2c2ccccc12	-2%	4%	55.4%	-3%	-4%	5.3%	-1%	3%	15.1%	-3%	-3%	2.45%	-3%	-2%	19.7%	-3%	-2%	28%
NC(CCCCCC(N)C(=O)O)C(=O)O (configuration not stated)	-165%	-146%	15.1%	-50%	-54%	9.1%	-66%	-66%	14.9%	-60%	-83%	76.8% (active)	-67%	-71%	18.8%	-241%	-121%	3.05%
CC1(Cc2ccccc2)CCCC(C=O)C1=O.[Cu+2] (configuration not stated)	1%	98% (active)	66.5%	0%	97% (active)	31.5%	-4%	98% (active)	94.7% (active)	0%	92% (active)	-21.9%	-3%	96% (active)	-3.85%	0%	99% (active)	44.9%
CP(=O)(c1ccccc1)c1ccccc1	-20%	-17%	12.3%	-1%	5%	13.2%	-21%	-14%	18.4%	18%	-12%	6.05%	-22%	-20%	5.05%	-24%	-25%	41.8%
N#[N+]c1c([O-])ccc2nc3ccccc3nc12	-101%	12%	68.4%	-43%	-45%	40.7%	-56%	-30%	10.2%	-52%	-65%	-1.5%	-59%	-69%	-14.9%	-114%	-56%	66.9%
O=C(CBr)N1c2ccccc2S(=O)(=O)c2ccc3ccccc3c21	36%	97% (active)	79.5% (active)	49%	98% (active)	87% (active)	66%	98% (active)	81.2% (active)	36%	96% (active)	64.5%	79% (active)	97% (active)	76.5% (active)	79% (active)	97% (active)	89.8% (active)
O=C(O)CSc1cc2c3ccccc3sc2c2ccccc12	16%	96% (active)	96.3% (active)	14%	97% (active)	97.8% (active)	11%	97% (active)	98.5% (active)	4%	96% (active)	93.8% (active)	8%	94% (active)	79.7% (active)	12%	97% (active)	98.1% (active)
CCC(C)C(C(=O)NOC(=O)c1ccccc1)/C(N)=N/OC(=O)c1ccccc1 (configuration not stated)	89% (active)	99% (active)	99.5% (active)	83% (active)	100% (active)	98.3% (active)	96% (active)	99% (active)	99.6% (active)	87% (active)	99% (active)	99.5% (active)	91% (active)	99% (active)	99.4% (active)	97% (active)	99% (active)	98.9% (active)
O=C(c1ccccc1)N(c1ccccc1)c1ccc2ccccc2c1	-3%	16%	5.8%	-3%	21%	-6.1%	-5%	77% (active)	12%	-35%	30%	12.3%	13%	67%	21.8%	-12%	67%	-1.8%
CCc1cccc(CC)c1NC1=C(Cl)C(=O)c2ccccc2C1=O	99% (active)	99% (active)	-21.1%	100% (active)	99% (active)	5%	99% (active)	99% (active)	14.5%	95% (active)	98% (active)	-26.9%	99% (active)	98% (active)	5.15%	99% (active)	98% (active)	19.1%
CCC(c1ccc(Cl)cc1)C(C#N)c1ccc(Cl)cc1 (configuration not stated)	10%	55%	84.3% (active)	-1%	33%	61.5%	-3%	46%	68.1%	-8%	12%	11.4%	6%	44%	41.8%	2%	52%	76.4% (active)
O=C(/C=C(\C(=O)c1ccccc1)N(/C(=C/C(=O)c1ccccc1)C(=O)c1ccccc1)c1ccccc1)c1ccccc1	2%	30%	92.2% (active)	-3%	13%	88.8% (active)	-5%	30%	90.8% (active)	-2%	-21%	83.5% (active)	0%	34%	88.4% (active)	0%	12%	92.7% (active)
CCCn1cc2c(SC)nc(SC)nc2n1	-1%	5%	98.1% (active)	0%	46%	98.3% (active)	-2%	10%	97% (active)	2%	38%	87.3% (active)	4%	99% (active)	99.5% (active)	-3%	14%	98.1% (active)
C=C1N(S(=O)(=O)c2ccc(C)cc2)C(=O)OCC12CCCC2	-22%	3%	2.2%	-15%	-21%	-1.5%	-21%	9%	20%	-21%	5%	8.9%	-16%	43%	54.2%	-24%	-2%	3.5%
CC1(C)COC(c2cccc(C(O)c3ccc(Cl)cc3)c2)=N1 (configuration not stated)	40%	99% (active)	47%	-19%	99% (active)	68%	-23%	99% (active)	72.5% (active)	-2%	99% (active)	40.5%	-21%	99% (active)	52.5%	26%	99% (active)	54.1%
CC(CO)CCC(=O)C(C)C1C(=O)CC2CC3CC(O)CCC3(C)CC21C (configuration not stated)	3%	41%	83.2% (active)	-2%	66%	81% (active)	2%	48%	84% (active)	4%	88% (active)	95.1% (active)	2%	85% (active)	63.6%	16%	89% (active)	90.3% (active)
O=C(OCc1ccccc1)N1N=NC2C1C1CC(OCc3ccccc3)(OCc3ccccc3)C2O1 (configuration not stated)	18%	18%	40.1%	2%	2%	-21.9%	18%	18%	-10.7%	4%	4%	13.2%	6%	6%	18%	18%	18%	-22.2%
